Source: PubChem (National Center for Advancing Translational Sciences (NCATS))
ELG1 DNA repair = ELG1-dependent DNA repair inhibition. Potency, µM (highest dose often 46.1 µM), actives largely listed as inhibitors. HEK293T ELG1-luciferase reporter, luminescence, 16 h; DNA damage induced by 5-fluorouridine. 330,000 tested, 2.3% active. AID 504467; note: nearly all actives have a fitted effect of over 55% in size
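5-Fluorouridine DNA damage + compound/DMSO, 2,000 cells/well, 16 h, 37 °C/5% CO2. ONE-Glo, 30 min RT, luminescence. Readout = decrease in reporter signal.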
Nrf2 ARE act = Nrf2 pathway activation | AREc32 ARE-luciferase reporter (MCF7-derived line), luminescence, 24 h | Potency, µM (doses to about 46.1 µM), most hits filed as activators | 410,000 tested, 0.31% active | AID 624171; note: nearly all actives have a fitted effect of over 65% in size
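Reporter line AREc32 (ARE-Fluc), seeded overnight in OPTI-MEM with 5% FBS; compound pin-transferred, 24 hr at 37 deg C, 5% CO2; luminescent read-out.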
A549 tox-1 = kills or reduces viability of A549 cells in Nrf2 counter-screen; A549 ARE-Fluc cells, CellTiter-Fluor viability, 18-24 h; Potency, µM (top dose mostly 46 µM), usual class: inhibitors; 390,000 tested, 0.16% active; AID 504648
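Cytotoxicity counterscreen: CellTiter-Fluor fluorescence was measured in A549 ARE_Fluc cells after 18-24 h of compound exposure in a concentration series. The subsequent BugLite luminescent read reports ARE-luciferase activity.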
Nrf2 block = Nrf2 pathway inhibition | A549 ARE-Fluc reporter, luciferase luminescence, 18-24 h | Potency, µM (titrated, usually from 46 µM), usual class: inhibitors | 360,000 tested, 2.1% active; note: nearly all actives have a fitted effect of over 60% in size
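Two sequential reads on A549 ARE_Fluc cells exposed to compound for 18-24 h: a CellTiter-Fluor fluorescence read for viability, then a luciferase luminescence read for Nrf2/ARE activity.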
FLuc enzyme inh = firefly luciferase inhibition, Nrf2 hit validation; 1,400 tested, 4% active; Potency, µM (highest dose often 57.5 µM), actives largely listed as inhibitors; purified firefly luciferase, luminescence inhibition; shares compounds with Nrf2 block; note: nearly all actives have a fitted effect of over 65% in size
Target sequence (P08659 whole entry, looked up): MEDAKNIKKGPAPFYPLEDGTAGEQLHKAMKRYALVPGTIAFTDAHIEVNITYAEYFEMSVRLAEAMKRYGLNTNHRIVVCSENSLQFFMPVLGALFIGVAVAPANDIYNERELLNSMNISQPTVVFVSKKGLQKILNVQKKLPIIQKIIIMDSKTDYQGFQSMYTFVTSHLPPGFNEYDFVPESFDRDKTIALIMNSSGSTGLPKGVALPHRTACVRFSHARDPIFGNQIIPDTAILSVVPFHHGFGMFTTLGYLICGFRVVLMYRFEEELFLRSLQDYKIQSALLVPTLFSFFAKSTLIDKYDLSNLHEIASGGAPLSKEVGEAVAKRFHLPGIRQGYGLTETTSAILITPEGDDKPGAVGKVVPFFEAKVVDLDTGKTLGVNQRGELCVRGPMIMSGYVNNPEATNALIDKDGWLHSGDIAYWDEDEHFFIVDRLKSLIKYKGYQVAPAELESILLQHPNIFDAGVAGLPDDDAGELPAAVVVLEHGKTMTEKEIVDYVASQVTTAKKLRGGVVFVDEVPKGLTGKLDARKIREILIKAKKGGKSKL
A549 tox-2 = counter-screen for Nrf2 inhibitors: cytotoxicity in A549 ARE cells | shares compounds with Nrf2 block | A549 ARE-Fluc cells, cytotoxicity counterscreen | Potency, µM (series often up to 46.1 µM), hits mostly inhibitors | 1,400 tested, 2% active;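 note: cells exposed to compounds for 18 to 24 hours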
ARE-Fluc inh = confirmation of Nrf2 inhibitors in A549 ARE reporter cells. shares compounds with Nrf2 block. A549 ARE-firefly luciferase reporter, luminescence. Potency, µM (top dose mostly 46.1 µM), actives largely listed as inhibitors. 1,400 tested, 74% active. AID 720524; note: nearly all actives have a fitted effect of over 65% in size
Each line names hits and unclear results; the compound was inactive in the other large screens (follow-up assays come after a bar, where shown). Hits are enriched below; roughly 3.7% of the tested compounds scored in any of these assays. Calls come from the whole dose curve; as a rule, active = well fitted curve in the direction sought with a large enough effect; inconclusive = small, poorly fitted or top-dose-only effect, or another doubt; inactive = no such curve, though single readings can be large; an effect the other way counts as inactive or inconclusive.

Cc1nn(Cc2ccc(Cl)cc2)c(C)c1NC(=O)CSc1nc2c(c(C(F)(F)F)n1)CCc1ccccc1-2	ELG1 DNA repair inconclusive, A549 tox-1 inconclusive, Nrf2 block 9.2µM | FLuc enzyme inh inactive | A549 tox-2 inconclusive | ARE-Fluc inh inconclusive
Cc1ccccc1NC1=C(Cl)C(=O)OC1OC(=O)c1ccccc1C (configuration not stated)	Nrf2 ARE act inconclusive, A549 tox-1 inconclusive, Nrf2 block 1.6µM | FLuc enzyme inh inactive | A549 tox-2 inactive | ARE-Fluc inh inconclusive
CN(C)c1ccc(CNc2ncnc3sccc23)cc1	Nrf2 block 4.6µM | FLuc enzyme inh inactive | A549 tox-2 inactive | ARE-Fluc inh 12µM
COCCOc1ccc(C(F)(F)F)cc1NC(=O)COC(=O)C12CC3CC(CC(O)(C3)C1)C2	none
CN(CC(=O)Nc1ccccc1Br)c1ncnc2sccc12	ELG1 DNA repair 12µM, Nrf2 block 9.2µM | FLuc enzyme inh inactive | A549 tox-2 inactive | ARE-Fluc inh inconclusive
Cc1ccc(C(=O)N2CCN(c3ccc(NC(=O)c4ccc5c(c4)OCCO5)cc3)CC2)cc1	ELG1 DNA repair inconclusive, Nrf2 block 7.3µM | FLuc enzyme inh inactive | A549 tox-2 inactive | ARE-Fluc inh inconclusive
COc1ccc(CCNC(=O)c2ccc(Cl)c(S(=O)(=O)N3CCCCCC3)c2)cc1	ELG1 DNA repair inconclusive, Nrf2 block 8.2µM | FLuc enzyme inh inactive | A549 tox-2 inactive | ARE-Fluc inh 8.2µM
COc1cc(-c2cc(N)n(S(=O)(=O)c3ccc(F)cc3)n2)cc(OC)c1OC	Nrf2 block inconclusive
COc1ccccc1CNc1ncnc2sccc12	Nrf2 block 3.3µM | FLuc enzyme inh inactive | A549 tox-2 inactive | ARE-Fluc inh 4.1µM
COc1cc(NC(=O)c2ccco2)c(C(=O)O)cc1OC	none
CC1CCCN(S(=O)(=O)c2cc(C(=O)NCCc3ccc(S(N)(=O)=O)cc3)ccc2Cl)C1 (configuration not stated)	A549 tox-1 inconclusive, Nrf2 block 4.1µM (no result: ELG1 DNA repair) | FLuc enzyme inh inactive | A549 tox-2 inactive | ARE-Fluc inh 12µM
CN(c1ccccc1)c1nc(C#N)nc(N2CCOCC2)n1	Nrf2 block 8.2µM (no result: ELG1 DNA repair, Nrf2 ARE act) | FLuc enzyme inh inactive | A549 tox-2 inactive | ARE-Fluc inh inconclusive
CC(CNC(=O)Cn1c(-c2cccs2)cc2ccccc21)c1ccccc1 (configuration not stated)	Nrf2 block inconclusive (no result: ELG1 DNA repair)
COc1cc(OC)c(NC(=O)Nc2nnc(N(C)C3CCCCC3)s2)cc1Cl	none (no result: ELG1 DNA repair)
Clc1ccc(OCCN2CCN(c3ncnc4sccc34)CC2)cc1	ELG1 DNA repair inconclusive, Nrf2 block 0.26µM | FLuc enzyme inh inactive | A549 tox-2 inactive | ARE-Fluc inh 0.46µM
N=c1ccn2c(n1)OC1C(O)[C@@H](CO)O[C@H]12 (some centres not stated)	Nrf2 block 0.16µM (not shown: ELG1 DNA repair, Nrf2 ARE act) | FLuc enzyme inh inactive | A549 tox-2 inactive
CC1CN(S(=O)(=O)c2cc(C(=O)NCCC3=CCCCC3)ccc2Cl)CC(C)O1 (configuration not stated)	ELG1 DNA repair inconclusive, Nrf2 block 8.2µM | FLuc enzyme inh inconclusive | A549 tox-2 inactive | ARE-Fluc inh 5.8µM
CCCCC(=O)N1c2ccccc2C(C)(c2ccccc2)CC1(C)C (configuration not stated)	none (no result: ELG1 DNA repair)
CC(=O)OC[C@H]1O[C@H](C/C=N/O[C@@H](C)c2cn([C@H](CO)Cc3ccccc3)nn2)C=C[C@@H]1OC(C)=O	none (no result: Nrf2 ARE act, A549 tox-1, Nrf2 block)
O=C1/C(=C/c2ccccn2)COc2ccccc21	ELG1 DNA repair inconclusive
O=C(CSc1nncs1)NNC(=O)c1ccco1	none
COc1cccc(NS(=O)(=O)c2ccc3c(c2)CCCN3C(=O)C2CCC2)c1	none (no result: ELG1 DNA repair, Nrf2 block)
COc1cccc2sc3ccc(C#CC4(O)CCCCC4)cc3c(=O)c12	ELG1 DNA repair inconclusive, Nrf2 block inconclusive
CCN(CC)C(=O)C1=C(C)N(CCCOC)C(=O)C(CC(=O)NCc2cccs2)C1 (configuration not stated)	none (no result: ELG1 DNA repair, A549 tox-1, Nrf2 block)
COc1ccc(NC(=O)Nc2nnc([C@H]3C[C@H](O)[C@@H](CO)O3)s2)cc1	none (no result: ELG1 DNA repair, A549 tox-1, Nrf2 block)
CCOC(=O)c1ccccc1NC(=O)COC(=O)CCC(=O)c1ccccc1	none
O=C(CN1C(=O)NC2(CCCCCC2)C1=O)c1ccc(Cl)cc1	ELG1 DNA repair inconclusive
O=C(Nc1ccc(N2CCOCC2)cc1)c1ccc(Cl)c(S(=O)(=O)N2CCCC2)c1	ELG1 DNA repair inconclusive, Nrf2 block 9.2µM | FLuc enzyme inh inactive | A549 tox-2 inactive | ARE-Fluc inh 7.3µM
CC(C)Cn1c(N)c(C(=O)CSc2ccc3c(c2)OCCO3)c(=O)n(C)c1=O	ELG1 DNA repair 7.3µM, Nrf2 block 0.65µM | FLuc enzyme inh inactive | A549 tox-2 inactive | ARE-Fluc inh 1.8µM
CN(CC(=O)Nc1cccc(F)c1)C(=O)c1cc(S(=O)(=O)N2CCN(c3ccccc3)CC2)ccc1Cl	ELG1 DNA repair inconclusive, Nrf2 block inconclusive
CN(Cc1ccccc1)S(=O)(=O)c1nnc(NC(=O)c2ccccc2Cl)s1	none (no result: ELG1 DNA repair)
COc1ccc(N(C(=O)c2cnccn2)C(C(=O)NC2CCCCC2)c2ccccc2)cc1 (configuration not stated)	none
COc1cc(C(=O)OCC(=O)NC2CCS(=O)(=O)C2)ccc1OCc1c(C)noc1C (configuration not stated)	none
Cc1nnc(SC(C)C(=O)Nc2ccc(Cl)cn2)n1Cc1ccccc1 (configuration not stated)	A549 tox-1 inconclusive, Nrf2 block 9.2µM | FLuc enzyme inh inactive | A549 tox-2 inactive | ARE-Fluc inh inconclusive
O=S(=O)(c1ccc(NC(=S)NCCC(c2ccccc2)c2ccccc2)cc1)N1CCOCC1	ELG1 DNA repair 18µM, A549 tox-1 inconclusive, Nrf2 block 4.1µM | FLuc enzyme inh inactive | A549 tox-2 inactive | ARE-Fluc inh inconclusive
O=C(c1ccc(S(=O)(=O)Nc2ccc(F)cc2)cc1)N1CCN(c2ccccn2)CC1	ELG1 DNA repair 16µM, A549 tox-1 inconclusive, Nrf2 block 2.9µM | FLuc enzyme inh inactive | A549 tox-2 inactive | ARE-Fluc inh 15µM
O=C(c1ccc(Br)c(S(=O)(=O)N2CCOCC2)c1)N1CCN(C/C=C/c2ccccc2)CC1	Nrf2 block inconclusive (no result: ELG1 DNA repair)
c1ccc2c(c1)OCC(CNc1ncnc3sccc13)O2 (configuration not stated)	ELG1 DNA repair inconclusive, Nrf2 block 1.5µM | FLuc enzyme inh inactive | A549 tox-2 inactive | ARE-Fluc inh 1.2µM
CCCCN(CCCC)C(=O)CSc1nnc2n(C)c(=O)c3c4c(sc3n12)CCCC4	none
Cc1ccc(NS(=O)(=O)c2ccc(C(=O)N3CCN(c4ncccn4)CC3)cc2)cc1	ELG1 DNA repair 5.8µM, A549 tox-1 inconclusive, Nrf2 block 5.8µM | FLuc enzyme inh inactive | A549 tox-2 inactive | ARE-Fluc inh 8.2µM
